Laboratory results from PubChem BioAssay (NCATS).
Records with an inconclusive call do not appear. The source made the active and inactive calls. The call rests on the fitted dose curve; in most records, active means well fitted curve in the direction sought with a large enough effect; inconclusive means small, poorly fitted or top-dose-only effect, or another doubt; inactive means no such curve, though single readings can be large; an effect the other way counts as inactive or inconclusive.

Assays:
[1] = target: Cellular tumor antigen p53 (Homo sapiens) (UniProt P04637); experiment: Primary qHTS for small molecule compounds that upregulate eGFP-tagged delta133p53alpha (in N-terminal) cells. (AID 2060322); details: NCI-H358 eGFP-delta133p53alpha fluorescence, 24 h; activation: active compounds read high;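 further: cells pre-induced with doxycycline then dosed without doxycycline; series mostly up to about 56 µM; 0% = DMSO vehicle and 100% = reference activator; nearly all actives have a fitted effect of over 75% in size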
Sequence of Cellular tumor antigen p53 (Homo sapiens) (P04637 whole entry, looked up): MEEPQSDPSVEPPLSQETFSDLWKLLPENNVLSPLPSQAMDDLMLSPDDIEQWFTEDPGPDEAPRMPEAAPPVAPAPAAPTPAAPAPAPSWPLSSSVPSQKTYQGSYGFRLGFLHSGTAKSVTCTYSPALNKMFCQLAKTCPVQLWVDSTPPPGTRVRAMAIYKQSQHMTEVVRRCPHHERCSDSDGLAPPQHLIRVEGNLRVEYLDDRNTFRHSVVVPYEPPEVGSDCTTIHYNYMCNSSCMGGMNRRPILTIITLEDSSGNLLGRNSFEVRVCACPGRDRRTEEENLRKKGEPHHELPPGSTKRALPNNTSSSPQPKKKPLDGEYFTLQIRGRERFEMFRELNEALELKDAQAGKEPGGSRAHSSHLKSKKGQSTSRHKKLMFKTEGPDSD
Method in brief: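 NCI-H358 cells pre-induced 24 h with 10 ng/ml doxycycline for eGFP-delta133p53alpha, plated dox-free and exposed 24 h at 37C to titrated compounds. Fixed, Hoechst-stained; gated GFP peak intensity by laser scanning cytometry, normalized to DMSO (0%) and 57.5 uM 5-azacytidine (100%).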

[2] = target: Aldehyde dehydrogenase, mitochondrial (Homo sapiens) (UniProt P05091); experiment: qHTS for Inhibitors of the Aldehyde Dehydrogenase Family (ALDH2) Primary screen (AID 2061308);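 further: plate controls were vehicle for no effect and reference inhibitor for full effect; nearly all actives have a fitted effect of over 55% in size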
[3] = target: Retinaldehyde dehydrogenase 3 (Homo sapiens) (UniProt P47895); experiment: qHTS for Inhibitors of the Aldehyde Dehydrogenase Family (ALDH1A3) Primary screen (AID 2061315);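 further: plate controls were DMSO vehicle for no effect and reference inhibitor for full effect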

CC(=O)C12OC(C)(C)OC1CC1C3CCC4=CC(=O)C=CC4(C)C3(F)C(O)CC12C (centres undefined)
inactive: activation [1] -9.67% | Potency [2] | Potency [3]

COC1=CC(=O)O/C1=C(/OC)[C@@H]1O[C@H]1c1ccccc1
inactive: activation [1] -3.05% | Potency [2] | Potency [3]

CC1(C)[C@@H]2CC=C(CO[C@@H]3O[C@H](CO[C@@H]4OC[C@H](O)[C@H](O)[C@H]4O)[C@@H](O)[C@H](O)[C@H]3O)[C@H]1C2
inactive: activation [1] -4.46% | Potency [2] | Potency [3]

CC1(C)CC[C@]2(C(=O)O)CC[C@]3(C)C(=CCC4[C@@]5(C)C[C@@H](O)[C@H](O)C(CO)(CO)C5CC[C@]43C)C2[C@@H]1O (some centres undefined)
inactive: activation [1] -9.16% | Potency [2] | Potency [3]

CC1(C)CCC[C@@]2(C)[C@H]1[C@H](O)C=C(CO)[C@]2(O)CO
inactive: activation [1] -1.53% | Potency [2] | Potency [3]

CC(C)OC(=O)N1CCC(Oc2ncnc3c2cnn3-c2ccc(S(C)(=O)=O)cc2F)CC1
inactive: activation [1] 4.3% | Potency [2] | Potency [3]

COc1cc(C2Oc3c(OC)cc(CCCO)cc3C2CO)ccc1O[C@H]1O[C@H](C)[C@@H](O)[C@H](O)[C@@H]1O (some centres undefined)
inactive: activation [1] -13.7% | Potency [2] | Potency [3]

C[C@@H]1O[C@@H](O[C@H]2[C@H](O[C@H]3CC[C@@]4(C)C(CC[C@]5(C)C4C=C[C@]46OC[C@@]7(CCC(C)(C)C[C@H]74)[C@@H](O[C@@H]4O[C@@H](C)[C@H](O)[C@@H](O)[C@H]4O)C[C@]65C)[C@]3(C)CO)O[C@H](CO)[C@@H](O)[C@@H]2O[C@@H]2O[C@H](CO)[C@@H](O)[C@H](O)[C@H]2O)[C@H](O)[C@H](O)[C@H]1O (some centres undefined)
inactive: activation [1] 0% | Potency [2] | Potency [3]
